Measurements from PubChem BioAssay (NCI).
This is part of a sample that, as a whole, favours compounds with a hit. Of some 79,000 tested, about 15% had one in any assay. Active and inactive are the calls of the source. Cut-off read from the data, not from the text of the source: active = growth inhibition above about 70%; inactive = the rest.

Experiments:
[1] = NCI Yeast Anticancer Drug Screen. Data for the rad50 strain (AID 155);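 note: 0% = growth of vehicle-only cultures of the same strain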; settings: S. cerevisiae rad50 strain growth inhibition; at 50.0 µM; hits give high values
Outline: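 Compounds were tested on a yeast strain with an engineered DNA damage repair alteration; the reported value is growth inhibition normalised to vehicle treatment.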

[2] = NCI Yeast Anticancer Drug Screen. Data for the mec2-1 strain (AID 157); settings: S. cerevisiae mec2-1 strain, at 50.0 µM, hits give high values
Outline: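 Compounds were applied to mec2-1 yeast cells. Their growth was then compared with that of vehicle-treated cultures to give growth inhibition.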

[3] = NCI Yeast Anticancer Drug Screen. Data for the sgs1 mgt1 strain (AID 161);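 note: 0% = growth of cultures given vehicle only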; settings: S. cerevisiae sgs1 mgt1 strain, at 50.0 µM, hits give high values
Outline: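 Compounds are added to genetically altered yeast, and growth is compared with cultures given vehicle alone to give percent inhibition.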

[4] = NCI Yeast Anticancer Drug Screen. Data for the cln2 rad14 strain (AID 165);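 note: 0% = growth equal to vehicle treated cultures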; settings: S. cerevisiae cln2 rad14 strain, at 50.0 µM, hits give high values
Outline: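 Strain: cln2 rad14 yeast, altered in cell cycle control and DNA damage repair. Read-out: growth inhibition vs vehicle.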

[5] = NCI Yeast Anticancer Drug Screen. Data for the bub3 strain (AID 167); settings: S. cerevisiae bub3 mutant strain, at 50.0 µM, hits give high values
Outline: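 Growth of a checkpoint-deficient yeast mutant is measured after compound exposure. Values represent inhibition relative to vehicle.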

[6] = NCI Yeast Anticancer Drug Screen. Data for the mlh1 rad18 strain (AID 175); settings: S. cerevisiae mlh1 rad18 strain growth inhibition; at 50.0 µM; hits give high values
Outline: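 A repair-deficient yeast strain is exposed to test compound, and growth is scored relative to vehicle-treated controls.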

Measured: growth inhibition

CCC[CH2][Sn]([CH2]CCC)([O]C(=O)c1nccnc1N)[O]C(=O)c1nccnc1N
active: [1] 92.2% | [2] 92.5% | [3] 93% | [4] 92.2% | [5] 90.3% | [6] 88.2%

CN(CCO)c1nc2c(c(=O)[nH]1)CCC2
inactive: [1] -3.55% | [2] -21.8% | [3] -43% | [4] -5.25% | [5] -19.4% | [6] -21.8%

O=C1OC(c2cccc(Cl)c2)=N/C1=C\c1cccc([N+](=O)[O-])c1
inactive: [1] 15.5% | [2] 12.3% | [3] 24.6% | [4] 18.9% | [5] 17.6% | [6] 2%

COc1ccc2c(c1)NC(C(C)C)=NS2(=O)=O
inactive: [1] 17.9% | [2] 15.8% | [3] 17.4% | [4] 4.95% | [5] 18.4% | [6] 25.8%

CCN(CC)c1ccc(-c2ccccc2)cc1
inactive: [1] 28.1% | [2] 5.4% | [3] -8.45% | [4] -69.4% | [5] 2.9% | [6] 8.5%

CCCCCCCCCCCCCCCCCC(=O)Oc1c(C(C)(C)C)cc([N+](=O)[O-])c(C)c1[N+](=O)[O-]
active: [1] 98.2% | [2] 99.2% | [3] 98.8% | [4] 98.9% | [5] 99.2% | [6] 98.2%

O=c1[nH]nnc2ccccc12
inactive: [1] 2.85% | [2] 4.8% | [3] 1.85% | [4] 4.55% | [5] 17.9% | [6] -0.55%

CN(C)c1ccc(/C=N/NC(=O)c2cnc3ccccc3c2)cc1
inactive: [1] -7.05% | [2] -4.95% | [3] -11.3% | [4] -0.4% | [5] 8.1% | [6] 17.4%

O=C(O)[C@@H]1[C@H](C(=O)O)[C@H](C(=O)O)C[C@@H]1C(=O)O
inactive: [1] 6.2% | [2] -33.9% | [3] -24.9% | [4] -1.85% | [5] -69% | [6] 20.1%

Cc1[nH]n(-c2ccccc2)c(=S)c1C(=O)c1ccccc1
inactive: [1] -11.7% | [2] 1.05% | [3] 2.55% | [4] 1.7% | [5] 2.25% | [6] 0.45%

COC(=N)CC(=O)C(C)(C)C
inactive: [1] -6.4% | [2] -15.9% | [3] -13.7% | [4] -9.65% | [5] -6.25% | [6] -7.2%

Cc1ccc(S(=O)(=O)Cc2c(C)cc(C)cc2C)cc1
inactive: [1] 12.3% | [2] 3.8% | [3] -2.25% | [4] -30.9% | [5] -10.6% | [6] 1.15%

CCCCCCCCC1=C(CCCCCCC(=O)OC)[14CH2]1
inactive: [1] 0.25% | [2] 16.6% | [3] -11.2% | [4] 43.4% | [5] 3% | [6] 24.5%

OC1CSc2ccccc2-n2cccc21 (configuration not stated)
inactive: [1] 25.8% | [2] 6.4% | [3] 21.8% | [4] 32.9% | [5] 6.75% | [6] 16.4%

O=C(c1ccc(F)cc1)c1ccc2ccccc2c1C(=O)O
inactive: [1] 4.4% | [2] 7.65% | [3] 13.1% | [4] 14.3% | [5] 38.2% | [6] -11.3%

Cc1ccc([N+](=O)[O-])c2c(NCCC[N+](C)(C)[O-])ccnc12
inactive: [1] 35.9% | [2] -18.1% | [3] 20.6% | [4] 14.2% | [5] -24.7% | [6] 4.4%

COC(=O)c1cocc1C(=O)OC
inactive: [1] -13.9% | [2] -7.25% | [3] -3.75% | [4] -2.8% | [5] -15.3% | [6] -15.9%

Cc1ccc2c3nc4ccccc4c-3csc2c1
active: [1] 99.2% | [2] 99.4% | [3] 99.4% | [4] 99% | [5] 99.2% | [6] 99.3%

Cc1ccccc1NP1(Nc2ccccc2C)=NP(Nc2ccccc2C)(Nc2ccccc2C)=NP(Nc2ccccc2C)(Nc2ccccc2C)=NP(Nc2ccccc2C)(Nc2ccccc2C)=N1
inactive: [1] 0.8% | [2] -0.9% | [3] 23.6% | [4] -5.3% | [5] -6.95% | [6] -9.7%

CCc1n[nH]c(=O)n1/N=C/c1ccccc1O
inactive: [1] -9.2% | [2] 3.8% | [3] -5.75% | [4] 3.4% | [5] -0.35% | [6] 24.6%

CC1CCC(C(C)C)C(OC(=O)c2ccccc2O)C1 (configuration not stated)
inactive: [1] 16.1% | [2] 6.9% | [3] -11.3% | [4] 33.5% | [5] 12% | [6] 35.5%

Nc1nc2c(c(-c3nc(N)nc4c3CCC4)n1)CCC2
inactive: [1] 9.7% | [2] 15.4% | [3] 11.6% | [4] 7% | [5] -1.75% | [6] 10.8%

CCCCCCCCCCCCCCCCn1/c(=N\N=O)sc2ccccc21
inactive: [1] -9.65% | [2] -17.9% | [3] -8.4% | [4] 11.6% | [5] -0.4% | [6] -0.25%

C/C(=N\NC(=O)c1ccncc1)c1cccc(Br)c1
inactive: [1] 12% | [2] 13.9% | [3] 5.35% | [4] 6.6% | [5] 5.35% | [6] 11.8%

N#Cc1[nH]nc2nc[nH]c(=O)c12
inactive: [1] -16.3% | [2] -14.8% | [3] -10.8% | [4] -9.95% | [5] 3.9% | [6] 4.85%

Cc1ccccc1CN(C)CCCO
inactive: [1] 4.1% | [2] -13% | [3] -16.8% | [4] -16.1% | [5] -3.85% | [6] 1.05%

COc1cc(C)nc2ccc(C(=O)c3ccccc3)cc12
inactive: [1] 31% | [2] 6.1% | [3] 31.6% | [4] 17.5% | [5] 10.4% | [6] 48%

Nc1ccc(N)c(N)c1
inactive: [1] 26.3% | [2] 53.1% | [3] 31.4% | [4] -31.2% | [5] -4.9% | [6] 6.8%

CN(C)c1ccc(/C=C(\C#N)c2c(Br)cccc2Br)cc1
inactive: [1] -20.1% | [2] -18.8% | [3] -3.65% | [4] -42.8% | [5] 3.1% | [6] -14.7%

COc1ccc(-c2cc(-c3ccc(Cl)cc3)on2)cc1
inactive: [1] -15.1% | [2] 11.2% | [3] -4.55% | [4] -35.8% | [5] 10.6% | [6] -11.4%

CSc1nc(C=O)nc(SC)n1
inactive: [1] 1.25% | [2] -12% | [3] 9.1% | [4] -11.3% | [5] 3.45% | [6] -17.1%

N#CC1=C(N)C(c2ccccc2)(c2ccccc2)CC1
inactive: [1] 30.4% | [2] 29.6% | [3] 8.15% | [4] -0.45% | [5] 0.4% | [6] 35.7%

COc1cc2c(cc1OC)C(=O)N(c1ccc(OCCN3CCCC3)cc1)C2=O
inactive: [1] -20.7% | [2] -17.9% | [3] 4.7% | [4] 19.4% | [5] 15.8% | [6] -10.4%

COc1ccc(C2C(=O)c3ccc(OC)cc3OC2c2cccnc2)cc1 (configuration not stated)
inactive: [1] 14.9% | [2] -8.8% | [3] 53.7% | [4] 29.6% | [5] 45.8% | [6] 25.2%

C#CC(C)(C)Oc1cc(O)c2c(=O)c3ccccc3n(C)c2c1
inactive: [1] -7.9% | [2] -0.35% | [3] 12.2% | [4] 5.3% | [5] 0.2% | [6] 0%

Cc1ccc(/C=C/C(=O)c2c([O-])on[n+]2-c2ccccc2)cc1
inactive: [1] 2.6% | [2] -7.85% | [3] 21.9% | [4] 14.9% | [5] 5% | [6] -4.8%

Cc1c(-c2ccccc2)[nH]c2cc(Cl)ccc2c1=O
inactive: [1] -28.9% | [2] 2.55% | [3] -16.4% | [4] 13% | [5] 16.9% | [6] -10.3%
